Screening results deposited in PubChem BioAssay by National Center for Advancing Translational Sciences (NCATS).
This is a sample that favours compounds with a hit; in the whole collection about 0.92% have one here.
WRN inhibitor: qHTS for Inhibitors of WRN Helicase; 0.46% of 360,000 active; WRN helicase unwinding, fluorescent forked duplex, kinetic; Potency, µM (series often up to 114 µM), for the others: at the top dose activity change, negative = inhibition, actives largely listed as inhibitors; Bifunctional 3'-5' exonuclease/ATP-dependent helicase WRN (Homo sapiens), Q14191; further: nearly all actives have a fitted effect of over 55% in size
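WRN at 20 nM final preincubated with compound 15 min at room temperature; reaction started with 100 nM fluorophore/quencher forked duplex oligonucleotide and 2 mM ATP final. Unwinding followed kinetically by red fluorescence (ex 525, em 598 nm).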
L3MBTL1 inh: qHTS Assay for the Inhibitors of L3MBTL1 | Potency, µM (highest dose often 57.1 µM), inactives show at the top dose activity, negative = inhibition, usual class: inhibitors | AlphaScreen L3MBTL1–H3K9me1 peptide binding | 0.66% of 230,000 active; further: nearly all actives have a fitted effect of over 60% in size
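Read-out is AlphaScreen signal from streptavidin donor and nickel chelate acceptor beads (10 ug/mL final each) bridging L3MBTL1 (50 nM) and biotinylated K9-monomethylated H3(1-15) peptide (75 nM), after 30 min compound exposure at room temperature.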
BLM inh: qHTS Assay for Inhibitors of Bloom's syndrome helicase (BLM). RecQ-like DNA helicase BLM (Homo sapiens), P54132. recombinant BLM DNA unwinding, fluorescence dequenching. Potency, µM (doses to about 56.1 µM), for the others: at the highest dose activity change, negative = inhibition, usual class: inhibitors. 0.2% of 350,000 active;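 further: plate controls were vehicle for no effect and no enzyme for full effect; nearly all actives have a fitted effect of over 35% in size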
APE1 inh: qHTS Assay for Inhibitors of the Human Apurinic/apyrimidinic Endonuclease 1 (APE1) | Potency, µM (series often up to 65.8 µM), for the others: at the highest dose activity change, negative = inhibition, hits mostly inhibitors | recombinant APE1, TAMRA/BHQ-2 abasic DNA cleavage fluorescence | 0.35% of 350,000 active;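 further: plate controls were vehicle for no effect and reference inhibitor for full effect; nearly all actives have a fitted effect of over 55% in size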
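Measures dequenching upon AP-site incision of a 5'-TAMRA/3'-BHQ-2 THF-containing duplex, 50 nM; human APE1 0.75 nM after 15 min room-temperature exposure to compound; kinetic three-point read at one-minute spacing.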
RECQ1 inh-1: qHTS Assay for Inhibitors of RecQ-Like Dna Helicase 1 (RECQ1); ATP-dependent DNA helicase Q1 (Homo sapiens), P46063; RECQ1 DNA unwinding, red fluorescence kinetic read; Potency, µM (highest dose often 57.3 µM), for inactives: at the highest dose activity, negative = inhibition, usual class: inhibitors; 0.54% of 240,000 active;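 further: plate controls were vehicle for no effect and no enzyme for full effect; nearly all actives have a fitted effect of over 30% in size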
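RECQ1T1 50 nM; forked duplex (20 bp + 30-nt ss tails) 200 nM, ATP 2 mM final; pH 8.0, 2 mM MgCl2, 2.5 ug/ml poly(dI-dC); 15 min compound preincubation; discontinuous kinetic read over 2 h at RT.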
RECQ1 inh conf: Confirmation qHTS Assay for Inhibitors of RecQ-Like Dna Helicase 1 (RECQ1) | 28% of 610 active | RECQ1 helicase DNA unwinding, fluorescence | Potency, µM (highest dose often 229 µM), inactives show top-dose activity change, negative = inhibition, usual class: inhibitors | shares compounds with RECQ1 inh-1 | AID 2708, 2010; further: nearly all actives have a fitted effect of over 45% in size
RECQ1 ADP FP: Counterscreen for RECQ1 Inhibitors: ADP Fluorescence Polarization Displacement Assay. shares compounds with RECQ1 inh-1. ADP fluorescence polarization displacement counterscreen. Potency, µM (series often up to 228 µM), inactives show at the top dose activity change, negative = inhibition, actives largely listed as inhibitors. 27% of 530 active. AID 2711, 2010; further: nearly all actives have a fitted effect of over 45% in size
RECQ1 inh-2: Confirmation qHTS Assay for Inhibitors of RecQ-Like Dna Helicase 1 (RECQ1) - Round 2 Cherry Picks; shares compounds with RECQ1 inh-1; Potency, µM (series often up to 119 µM), for inactives: at the top dose activity, negative = inhibition, hits mostly inhibitors; recombinant RECQ1 DNA unwinding, red fluorescence; 15% of 1,100 active; further: nearly all actives have a fitted effect of over 50% in size
Numbers without * were called inactive; i = inactive; u = inconclusive; x = not tested or not shown; ! = a repeat was not active; [ ] = dose if it differs, or a comment. The call rests on the fitted dose curve; in most records, active means well fitted curve in the direction sought with a large enough effect; inconclusive means small, poorly fitted or top-dose-only effect, or another doubt; inactive means no such curve, though single readings can be large; an effect the other way counts as inactive or inconclusive. Unless noted, on the % scale 0 is the no-effect control and ±100 the full control effect; potency means the concentration at half of the fitted maximal effect.

SMILES	WRN inhibitor	L3MBTL1 inh	BLM inh	APE1 inh	RECQ1 inh-1	RECQ1 inh-2	others
CC1(C)CC(=O)C(N=Nc2cc(C(F)(F)F)ccc2Cl)=C(O)C1	3%	-10%	-2%	1%	1%	x
CCC1(c2ccc(OC)cc2)NC(=O)N(C)C1=O (stereo unspecified)	x	x	0%	-2%	-10%	x
Cc1ccc(NC(=O)C2CCN(S(=O)(=O)c3cccc4nonc34)CC2)cc1C	x	x	-9%	x	x	x
CCOC(=O)Cn1c(=O)oc2ccc(C)cc21	-1%	-4%	2%	1%	i	x
Cc1cc(C)cc(NC(=O)c2nnn(Cc3cc(C)ccc3C)c2N)c1	-7%	-4%	-9%	3%	1.8µM*	-18%	RECQ1 inh conf=u;RECQ1 ADP FP=u
Clc1ccc(N=c2ssnc2Cl)nc1	51%	u	-5%	8%	-7%	x
C[C@H]1COC(=O)O1	x	x	3%	0%	1%	x
O=c1cc(-c2ccc(O)c(O)c2)oc2ccccc12	x	x	-23%	10%	i	x
CC(C)Cc1nn2c(=O)cc(COC(=O)c3cccc(NC(=O)c4cccs4)c3)nc2s1	x	x	-9%	x	x	x
O=P1(O)Oc2c(c(-c3ccccc3)cc3ccccc23)-c2c(-c3ccccc3)cc3ccccc3c2O1	x	x	-5%	0%	u	u
CC[C@H](C)[C@H](NC(=O)CNC(=O)[C@H](CCCNC(=N)N)NC(=O)CNC(=O)[C@@H](NC(=O)[C@H](Cc1ccc(O)cc1)NC(=O)[C@H](Cc1c[nH]c2ccccc12)NC(=O)[C@H](C)NC(=O)[C@@H]1CCCN1C(=O)[C@H](CC(N)=O)NC(=O)[C@@H](NC(=O)[C@H](CC(=O)O)NC(=O)[C@@H]1CCCN1C(=O)[C@@H](N)[C@@H](C)O)[C@@H](C)CC)[C@@H](C)O)C(=O)N[C@@H](CCCNC(=N)N)C(=O)N1CCC[C@H]1C(=O)N[C@H](C(=O)NCC(=O)N[C@@H](CCCNC(=N)N)C(=O)N[C@@H](Cc1ccccc1)C(N)=O)C(C)C	x	x	-12%	12%	11%	x
O=S(=O)(NC1CCc2ccccc21)c1ccccc1 (stereo unspecified)	3%	x	x	x	x	x
C=CCNC(=O)c1cc2c(=O)c3ccccc3oc2nc1C	-4%	-4%	-1%	-12%	28µM*	-10%
CCOC(=O)C(CS)NCCN[C@@H](CS)C(=O)OCC (stereo partly specified)	x	x	4%	x	x	x
Cn1cnc([N+](=O)[O-])c1Oc1ccccc1	-7%	13%	0%	0%	-18%	x
Cc1ccc(C)c2[nH]c(=O)c(CN(Cc3ccc4c(c3)OCO4)Cc3nnnn3Cc3ccco3)cc12	2%	-6%	-17%	u	22µM*	-13%
COC(=O)C1=C[C@@H](C(=O)OC)C2C3=C(C(=O)[C@@]2(CC(C)C)NC(=O)c2ccccc2)[C@H](C)n2c(=O)n(C)c(=O)n2[C@@H]3C1 (stereo partly specified)	x	x	-15%	-2%	i	x
Cc1ccccc1NC(=O)c1c(C)oc2ccc(O)c(CN3CCCC3)c12	x	x	-6%	x	x	x
Cc1nnc2ccc(-c3cccc(NC(=O)Cc4cccs4)c3)nn12	-3%[11.6 µM]	x	-13%	3%	u	-25%
COCCNC(=O)c1onc(CSc2cc(C)cc(C)c2)c1C(=O)O	-1%	7%	-3%	1%	i	x	RECQ1 inh conf=0%;RECQ1 ADP FP=1%
CCCOC(=O)NCCCN(C)C	x	x	-1%	-3%	-2%	x
O=C(O)c1cc(O)c2c(c1)C(=O)c1cccc(O)c1C2=O	27µM*	u	35µM*!	0.32µM*	3.2µM*!	x	RECQ1 inh conf=126µM*;RECQ1 ADP FP=7.9µM*
COc1ccc2c(c1)c(=O)oc1cc(O)ccc12	-18%	20%	-2%	-3%	-13%	x
O=C(CN1CCN(c2ccc(O)cc2)CC1)NC(=O)NCc1ccco1	-27%	-24%	-6%	u	22µM*	-18%
CCOC(=O)c1c(N2C(=O)Nc3cc(Cl)c(Cl)cc3N2O)sc2c1CCCCC2	u	-13%	-8%	-10%	u	20µM*
SMILES	WRN inhibitor	L3MBTL1 inh	BLM inh	APE1 inh	RECQ1 inh-1	RECQ1 inh-2	others
COC(=O)c1cccc(C(=O)Oc2cccc(Br)c2)n1	-6%	3%	0%	-1%	14µM*	-5%	RECQ1 inh conf=11%[114 µM];RECQ1 ADP FP=28%[91.9 µM]
COC(=O)N(/C=C/c1ccc(OC)cc1)CCc1ccc(OC)c(OC)c1	x	x	-3%[12.4 µM]	u	0%[11.5 µM]	x
CC(=O)OC1CCC2(C)C(COc3ccc4ccc(=O)oc4c3)C(C)(O)CCC2C1(C)C (stereo unspecified)	-4%	2%	-11%	11%	u	-23%
Cc1ccc(NC(=O)CSc2nc(N)c3c4c(sc3n2)CSC(C)(C)C4)cc1	-16%	-12%	-9%	-3%	-10%	x
CCOc1ccc(C(=O)Nc2cc(-c3nc4ccccc4[nH]3)ccc2Cl)cc1[N+](=O)[O-]	-13%	-2%	u	u	u	56µM*
CC1=Nc2cc(C(=O)NCc3ccccc3Cl)ccc2Sc2c(C)ccc(C)c21	x	x	-11%	x	x	x
Cc1ccc(/C=C2/SC(=S)N(C3CCCCC3)C2=O)o1	13%	x	0%	78%	x	x
COc1ccc(OC)c(-c2nnc3n2N=C(c2ccccc2OC)CS3)c1	x	x	-3%	-1%	-10%	x
O=C(O)c1cccc(Cn2c(Cl)c(/C=N/NC(=O)c3cc4ccccc4cc3O)sc2=O)c1	40µM*	35µM*	8.9µM*	u	4.5µM*	x	RECQ1 inh conf=u;RECQ1 ADP FP=7%[91.9 µM]
N#Cc1nc(NCC2CC2)nc(Nc2ccccc2)n1	x	x	-7%	-2%	-6%	x
